Compound activity deposited in PubChem by The Scripps Research Institute Molecular Screening Center.
A selection: hits, their analogues and other compounds. The true share with any hit is near 2.9%.
PAFAH2 inh: PAFAH2 enzyme inhibitors, primary screen, biochemical, fluorescence polarization, human. Platelet-activating factor acetylhydrolase 2, cytoplasmic (Homo sapiens), Q99487. recombinant PAFAH2, FP-rhodamine activity probe. inhibition, % at 3.39 µM. 340,000 tested, 0.99% active. AID 492956, 2010;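 active = inhibition above the mean over all tested compounds plus 3 SD, cut at about 30% in these data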;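 note: inhibitors block probe labeling of enzyme so polarization drops; 0% = enzyme with DMSO and 100% = wells lacking PAFAH2 protein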
PAFAH1B3 inh: PAFAH1B3 enzyme inhibitors, primary screen, biochemical, fluorescence polarization, human; 340,000 tested, 0.28% active; inhibition, % at 3.39 µM; recombinant PAFAH1B3, FP-rhodamine probe;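 active = inhibition above the screen-wide average of all tested compounds plus 3 SD, cut at about 25% in these data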;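 note: 0% = enzyme with DMSO only and 100% = wells lacking PAFAH1B3 protein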
LYPLA1 inh: LYPLA1 inhibitors, primary screen, counter-screen for PME1 inhibitor project, biochemical, fluorescence polarization, FP-Rh probe ABPP; inhibition, % at 5.9 µM; recombinant LYPLA1; 320,000 tested, 0.16% active;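 active = inhibition above the mean of all tested compounds plus 3 SD, set per campaign, cut at about 14% in these data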;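 note: inhibitors block serine hydrolase probe labeling of LYPLA1 so polarization falls; 0% = enzyme with DMSO and 100% = wells lacking LYPLA1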
pPAFAH inh: pPAFAH enzyme inhibitors, primary screen, biochemical, fluorescence polarization, human; AID 463082, 2010; 330,000 tested, 1.5% active; Platelet-activating factor acetylhydrolase (Homo sapiens), Q13093; recombinant pPAFAH, FP-rhodamine probe fluorescence polarization; inhibition, % at 3.39 µM;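 active = inhibition above the mean inhibition across the screen plus 3 SD, cut at about 25% in these data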;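 note: inhibitors block binding of the rhodamine activity-based probe so polarization drops; 0% = enzyme with DMSO and 100% = wells lacking pPAFAH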
PAFAH1B2 inh: PAFAH1B2 enzyme inhibitors, primary screen, biochemical, fluorescence polarization, human; inhibition, % at 3.39 µM; Platelet-activating factor acetylhydrolase IB subunit alpha2 (Homo sapiens), P68402; recombinant PAFAH1B2, FP-rhodamine activity probe; 340,000 tested, 1.2% active;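 active = inhibition above the mean of all tested compounds plus 3 SD, cut at about 24% in these data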;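 note: 0% = enzyme with DMSO and 100% = wells lacking PAFAH1B2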
LYPLA2 counter: LYPLA2 inhibitors, primary screen, counter-screen for PME1 inhibitor project, biochemical, fluorescence polarization, FP-Rh probe ABPP. inhibition, % at 5.9 µM. recombinant LYPLA2. AID 2177, 2009. Acyl-protein thioesterase 2 (Homo sapiens), O95372. 320,000 tested, 0.38% active;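 active = inhibition above the screen-wide mean plus 3 SD, limit set per campaign, cut at about 26% in these data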;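 note: 0% = LYPLA2 with DMSO and 100% = wells lacking LYPLA2 enzyme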
Target sequence (O95372 whole entry, looked up): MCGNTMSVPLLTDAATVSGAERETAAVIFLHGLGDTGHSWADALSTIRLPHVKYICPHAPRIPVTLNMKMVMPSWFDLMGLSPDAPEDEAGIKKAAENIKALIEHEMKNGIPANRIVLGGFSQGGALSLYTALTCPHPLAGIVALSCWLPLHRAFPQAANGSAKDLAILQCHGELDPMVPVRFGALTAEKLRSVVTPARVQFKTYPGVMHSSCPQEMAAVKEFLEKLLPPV
Active calls of the source: *; / = no result given.

SMILES	PAFAH2 inh	PAFAH1B3 inh	LYPLA1 inh	pPAFAH inh	PAFAH1B2 inh	LYPLA2 counter
CC1C/C(=C/c2ccco2)C(=O)/C(=C/c2ccco2)C1 (stereo unspecified)	/	/	-6	48*	/	0
CCOc1cc2[nH]c(=O)n(CCCCC(=O)N3CCCCCC3)c(=O)c2cc1OCC	-2	10	-4	-6	4	-8
O=C(CN1C(=O)NC(c2ccccc2)(c2ccccc2)C1=O)Nc1ccc2[nH]c(=O)[nH]c2c1	-5	0	-5	25*	-1	-2
COc1ccc(-c2cc(C(=O)Nc3cc(OC)c(OC)c(OC)c3)no2)cc1	-2	-3	1	2	5	5
CCN(c1ccc(OCC(=O)OCC(=O)Nc2ccc(F)c(F)c2F)cc1)S(=O)(=O)c1ccccc1	4	5	2	2	40*	7
O=C(COC(=O)C1CC1)Nc1ccc(Oc2ccccc2)cc1	91*	7	1	27*	5	5
Cc1cccc(CCNc2nc3ccccc3n3nnnc23)c1	-11	6	-6	0	-5	4
CCOc1cc(/C=C2\SC(=O)N(CC(=O)Nc3ccccc3F)C2=O)cc([N+](=O)[O-])c1O	34*	15	4	32*	8	18
Cc1nc2ccc(S(=O)(=O)Nc3ccccc3C)cc2s1	0	-8	-2	33*	2	0
COc1ccc(Cc2nnc(N/N=C/c3ccc(N(C)C)cc3)[nH]c2=O)cc1OC	10	-1	0	6	10	-1
CC(C)(C)c1[nH]nc2c1C(C1C=CCCC1)C(C#N)=C(N)O2 (stereo unspecified)	7	-3	0	-3	27*	25
O=C(Nc1ccc2c(c1)OCCO2)NC1CCCCC1	0	0	-1	0	3	-4
O=C(CN1CCN(S(=O)(=O)c2ccc(Br)s2)CC1)NC1CCCCC1	13	8	/	/	30*	/
COC(=O)CCCC1=CC2=CC(=O)C(C)(OC(=O)c3cccs3)C(=O)C2=CO1 (stereo unspecified)	/	/	8	43*	/	4
O=C(CCNS(=O)(=O)c1ccccc1)OCC(=O)c1ccc(Br)cc1	3	-1	0	21	11	-3
CC(=O)c1cnn(-c2ccc(Cl)c(Cl)c2Cl)c1C	/	/	-1	-2	/	-3
O=C(Cc1ccc(S(=O)(=O)N2CCOCC2)s1)Nc1nc2c(s1)CCCC2	4	6	-8	32*	-2	-8
Cc1ccc(S(=O)(=O)N2[C@@H](c3ccc(Br)cc3)C(C(=O)O)=CC[C@H]2c2ccc(C(C)C)cc2)cc1	15	-2	/	16	89*	/
O=C(COC(=O)C1CC1)Nc1ccc(Cl)cc1Cl	64*	13	1	9	4	7
O=C(Nc1ccccc1)N1CCOCC1	6	-2	0	6	-4	3
O=C(c1ccc(Br)c([N+](=O)[O-])c1)N1CCN(Cc2ccccc2)CC1	-9	7	3	4	2	0
COc1ccc(C(=O)Nc2ccc(S(=O)(=O)Nc3ncccn3)cc2)cc1OC	5	14	5	2	8	10
Cc1cccc(-n2cc(-c3ccccc3)c3c(=O)[nH]cnc32)c1	4	7	-3	30*	-4	3
CCOc1ccc(C(=O)NC(=S)Nc2ncccc2C)cc1[N+](=O)[O-]	-6	9	5	2	-2	10
C=CCSc1nnc(NC(=O)CSc2nc3ccccc3o2)s1	-5	4	-2	2	-36	2
